Where “and” joins values, the source holds several entries; their conditions need not be identical. Identical values can stand only once. The panel holds about 83,000 compounds, 20% with a hit somewhere; the sample as a whole holds those more often.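 Results are percent growth after 48 hours of single-concentration exposure. 100 means growth as in untreated cells, lower positive values show inhibition; negative values down to -100 show cell death.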 Calls of active or inactive are those of the source. The calls were made as follows: active = growth percent below 10; inactive = the rest.
How the values were obtained:
Test in all cases: NCI-60 one-dose screen, 48 h (100 = growth as untreated, 0 = no growth, -100 = all killed)
HCT-15 colon = test system: HCT-15 colon
HT29 colon = test system: HT29 colon
SNB-75 CNS = test system: SNB-75 CNS
SNB-19 CNS = test system: SNB-19 CNS
U251 CNS = test system: U251 CNS
PC-3 prostate = test system: PC-3 prostate
SK-MEL-5 melanoma = test system: SK-MEL-5 melanoma
UACC-62 melanoma = test system: UACC-62 melanoma
LOX IMVI melanoma = test system: LOX IMVI melanoma
SK-MEL-28 melanoma = test system: SK-MEL-28 melanoma
SK-MEL-2 melanoma = details: 10 µM unless noted
EKVX NSCLC = test system: EKVX NSCLC
SN12C renal = test system: SN12C renal
UO-31 renal = test system: UO-31 renal
TK-10 renal = test system: TK-10 renal
ACHN renal = test system: ACHN renal
CAKI-1 renal = test system: CAKI-1 renal
A498 renal = test system: A498 renal
CCRF-CEM leukemia = test system: CCRF-CEM leukemia
MOLT-4 leukemia = test system: MOLT-4 leukemia

For `CC1CCCc2sc3nc(NNC(=O)c4cnccn4)n(-c4ccccc4)c(=O)c3c21` (stereo unspecified), the growth (HCT-15 colon; 10 µM unless noted) was 26.4% (inactive) and 24.6% (inactive), the growth (HT29 colon; 10 µM unless noted) was 22.4% (inactive) and 26.2% (inactive) and the growth (SNB-75 CNS; 10 µM unless noted) was 36.4% (inactive) and 2.93% (active). For the same compound, the growth (SNB-19 CNS; 10 µM unless noted) was 25.8% (inactive) and 21.6% (inactive), the growth (U251 CNS; 10 µM unless noted) was 4.39% (active) and 8.03% (active) and the growth (PC-3 prostate; 10 µM unless noted) was 30% (inactive) and 27.4% (inactive). For the same compound, the growth (SK-MEL-5 melanoma; 10 µM unless noted) was -38.3% (active) and -65.9% (active), the growth (UACC-62 melanoma; 10 µM unless noted) was -33.9% (active) and -8.57% (active) and the growth (LOX IMVI melanoma; 10 µM unless noted) was 0.839% (active) and 2.01% (active). The growth (SK-MEL-28 melanoma; 10 µM unless noted) was 11.7% (inactive) and 27.4% (inactive), the growth (SK-MEL-2 melanoma) was 11.3% (inactive) and 25.1% (inactive) and the growth (EKVX NSCLC; 10 µM unless noted) was 14.8% (inactive) and 7.14% (active). For the same compound, the growth (SN12C renal; 10 µM unless noted) was 20% (inactive) and 16.7% (inactive), the growth (UO-31 renal; 10 µM unless noted) was 8.23% (active) and 5.71% (active) and the growth (TK-10 renal; 10 µM unless noted) was 30.3% (inactive) and 37.9% (inactive). For the same compound, the growth (ACHN renal; 10 µM unless noted) was 8.58% (active) and 19.9% (inactive), the growth (CAKI-1 renal; 10 µM unless noted) was 5.81% (active) and 0.832% (active) and the growth (A498 renal; 10 µM unless noted) was 27.8% (inactive). The growth (CCRF-CEM leukemia; 10 µM unless noted) was 3.85% (active) and 0.781% (active).

In the case of `CNC(=O)c1cc(Oc2ccc(CC(=O)Nc3cc(C(C)(C)C)nn3C)cc2)ccn1`, the growth (HCT-15 colon; 1 µM) is reported as 92.7% (inactive), the growth (HCT-15 colon; 10 µM) is reported as 83.1% (inactive) and the growth (HCT-15 colon; 30 µM) is reported as 70.5% (inactive). The growth (SNB-19 CNS; 1 µM) was 71.4% (inactive), the growth (SNB-19 CNS; 10 µM) was 65.3% (inactive) and the growth (SNB-19 CNS; 30 µM) was 81.3% (inactive). For the same compound, the growth (U251 CNS; 1 µM) was 86% (inactive), the growth (U251 CNS; 10 µM) was 84.5% (inactive) and the growth (U251 CNS; 30 µM) was 90.3% (inactive). The growth (PC-3 prostate; 1 µM) was 77.9% (inactive), the growth (PC-3 prostate; 10 µM) was 77.1% (inactive) and the growth (PC-3 prostate; 30 µM) was 85.5% (inactive). For the same compound, the growth (SK-MEL-5 melanoma; 1 µM) was 22.8% (inactive), the growth (SK-MEL-5 melanoma; 10 µM) was 30.8% (inactive) and the growth (UACC-62 melanoma; 1 µM) was 62.2% (inactive). For the same compound, the growth (UACC-62 melanoma; 10 µM) was 42% (inactive), the growth (UACC-62 melanoma; 30 µM) was 56.3% (inactive) and the growth (LOX IMVI melanoma; 1 µM) was 76.6% (inactive). The growth (LOX IMVI melanoma; 10 µM) was 48.9% (inactive), the growth (LOX IMVI melanoma; 30 µM) was 56.2% (inactive) and the growth (SK-MEL-28 melanoma; 1 µM) was 81.7% (inactive). The growth (SK-MEL-28 melanoma; 10 µM) was 83.8% (inactive), the growth (SK-MEL-28 melanoma; 30 µM) was 89.9% (inactive) and the growth (EKVX NSCLC; 1 µM) was 73.5% (inactive). For the same compound, the growth (EKVX NSCLC; 10 µM) was 62% (inactive), the growth (EKVX NSCLC; 30 µM) was 49.2% (inactive) and the growth (SN12C renal; 1 µM) was 72.8% (inactive). The growth (SN12C renal; 10 µM) was 78.6% (inactive), the growth (SN12C renal; 30 µM) was 87.1% (inactive) and the growth (UO-31 renal; 1 µM) was 77.1% (inactive). For the same compound, the growth (UO-31 renal; 10 µM) was 93.2% (inactive), the growth (UO-31 renal; 30 µM) was 113% (inactive) and the growth (ACHN renal; 1 µM) was 67.7% (inactive). For the same compound, the growth (ACHN renal; 10 µM) was 67.8% (inactive), the growth (ACHN renal; 30 µM) was 73.4% (inactive) and the growth (CAKI-1 renal; 1 µM) was 57.9% (inactive). For the same compound, the growth (CAKI-1 renal; 10 µM) was 61.3% (inactive), the growth (CAKI-1 renal; 30 µM) was 76.5% (inactive) and the growth (A498 renal; 1 µM) was 69.3% (inactive). The growth (A498 renal; 10 µM) was 31.2% (inactive), the growth (A498 renal; 30 µM) was 54.8% (inactive) and the growth (CCRF-CEM leukemia; 1 µM) was 73.3% (inactive). For the same compound, the growth (CCRF-CEM leukemia; 10 µM) was 66.1% (inactive), the growth (CCRF-CEM leukemia; 30 µM) was 62.9% (inactive) and the growth (MOLT-4 leukemia; 1 µM) was 78% (inactive). The growth (MOLT-4 leukemia; 10 µM) was -64.3% (active) and the growth (MOLT-4 leukemia; 30 µM) was 65.6% (inactive).

For `CCc1ccccc1-n1c(N)c(C#N)c(-c2ccc(OC)c(OC)c2)c(C#N)c1=O`, the growth (HCT-15 colon; 10 µM) was 101% (inactive), the growth (HCT-15 colon; 100 µM) was 81.2% (inactive) and the growth (HT29 colon; 10 µM) was 110% (inactive). For the same compound, the growth (HT29 colon; 100 µM) was 102% (inactive), the growth (SNB-75 CNS; 10 µM) was 98% (inactive) and the growth (SNB-75 CNS; 100 µM) was -43% (active). For the same compound, the growth (SNB-19 CNS; 10 µM) was 104% (inactive), the growth (SNB-19 CNS; 100 µM) was 10.5% (inactive) and the growth (U251 CNS; 10 µM) was 101% (inactive). The growth (U251 CNS; 100 µM) was 8.35% (active), the growth (PC-3 prostate; 10 µM) was 110% (inactive) and the growth (PC-3 prostate; 100 µM) was 14.2% (inactive). For the same compound, the growth (SK-MEL-5 melanoma; 10 µM) was 113% (inactive), the growth (SK-MEL-5 melanoma; 100 µM) was 67.1% (inactive) and the growth (UACC-62 melanoma; 10 µM) was 105% (inactive). For the same compound, the growth (UACC-62 melanoma; 100 µM) was 35% (inactive), the growth (LOX IMVI melanoma; 10 µM) was 104% (inactive) and the growth (LOX IMVI melanoma; 100 µM) was 57.8% (inactive). For the same compound, the growth (SK-MEL-28 melanoma; 10 µM) was 124% (inactive), the growth (SK-MEL-28 melanoma; 100 µM) was 54% (inactive) and the growth (EKVX NSCLC; 10 µM) was 106% (inactive). The growth (EKVX NSCLC; 100 µM) was 29.1% (inactive), the growth (SN12C renal; 10 µM) was 109% (inactive) and the growth (SN12C renal; 100 µM) was 19.8% (inactive). For the same compound, the growth (UO-31 renal; 10 µM) was 85.2% (inactive), the growth (UO-31 renal; 100 µM) was 37.1% (inactive) and the growth (TK-10 renal; 10 µM) was 114% (inactive). The growth (TK-10 renal; 100 µM) was 2.47% (active), the growth (ACHN renal; 10 µM) was 95.8% (inactive) and the growth (ACHN renal; 100 µM) was 16.1% (inactive).
